# Experimental data taken from PubChem BioAssay (NCATS).
# Values without a mark were called inactive. Calls of active or inactive are those of the source. Calls follow the shape of the dose curve; as a rule, active = well fitted inhibition curve with a large enough effect; inconclusive = small, poorly fitted or top-dose-only effect; inactive = flat fitted curve, though single readings scatter.
# Biological target: Luciferin 4-monooxygenase (Photinus pyralis) (UniProt P08659)
# Test: Primary firefly luciferase (FLuc) qHTS assay for identification of artifact compounds. (AID 1845220); also: nearly all actives have a fitted effect of over 60% in size;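 as to activity change, negative = inhibition: plate controls were DMSO vehicle for no effect and no enzyme for full effect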
# Conditions: purified firefly luciferase, luminescence, 5 min; series mostly up to 54.1 µM; activity change, negative = inhibition: at the top concentration
# Outline: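 D-luciferin and ATP (10 uM each, final) in Tris acetate buffer pH 7.6 were incubated with compounds for 15 min at room temperature. The reaction was started with 10 nM Photinus pyralis luciferase and luminescence read after 5 min. Percent inhibition was fitted to a 4-parameter Hill equation.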
SMILES,"activity change, negative = inhibition",outcome
COCCN1CCC(C(=O)NO)(S(=O)(=O)c2ccc(Oc3ccc(OC(F)(F)F)cc3)cc2)CC1,1.95%,–
Cc1onc(-c2c(Cl)cccc2Cl)c1CC(=O)NCc1ccc(OCC(F)(F)F)nc1,2.49%,–
CC1(C)CC[C@]2(C(=O)O[C@@H]3O[C@H](CO)[C@@H](O)[C@H](O)[C@H]3O)CC[C@]3(C)C(=CCC4[C@@]5(C)CC[C@H](O[C@@H]6O[C@H](C(=O)O)[C@@H](O[C@@H]7O[C@H](CO)[C@@H](O)[C@H](O)[C@H]7O)[C@H](O)[C@H]6O)C(C)(C)C5CC[C@]43C)C2C1 (some centres undefined),–,inactive [at 11.6 µM]
CN[C@H](CNC(=O)N1CCC[C@@H]([C@@H](OCCNC(=O)OC)c2cccc(Cl)c2)C1)C[C@H]1CCCOC1,–,inactive
COC(=O)C1=CO[C@@H](O[C@@H]2O[C@H](CO[C@@H]3O[C@H](CO)[C@@H](O)[C@H](O)[C@H]3O)[C@@H](O)[C@H](O)[C@H]2O)[C@@H]2C(CO)=CC[C@H]12,2.97% [at 25.7 µM],–
CC(C)Oc1ccc(-c2nc(-c3cccc4c3CCC4NCCC(=O)O)no2)cc1C#N (centres undefined),-1.75%,–
C/C=C1/[C@H](O[C@@H]2O[C@H](CO)[C@@H](O)[C@H](O)[C@H]2O)OC=C(C(=O)OC)[C@H]1CC(=O)OCCc1ccc(O)c(O)c1,-5.77% [at 25.7 µM],–
COc1c2cc(c(O)c1OC)CCCCC(O)CCc1ccc(O)c-2c1 (centres undefined),–,inactive
COC(=O)C1=CO[C@@H](O[C@@H]2O[C@H](CO)[C@@H](O)[C@H](O)[C@H]2O)[C@@H]2[C@@H](C)[C@@H](O)C(O)[C@H]12 (some centres undefined),0.657% [at 25.7 µM],–
CC1(C)CC[C@]2(C(=O)O[C@@H]3O[C@H](CO)[C@@H](O)[C@H](O)[C@H]3O)CC[C@]3(C)C(=CCC4[C@@]5(C)CC[C@H](O[C@@H]6O[C@H](C(=O)O)[C@@H](O)[C@H](O)[C@H]6OC6OC(CO)C(O)C(O)C6O)C(C)(C)C5CC[C@]43C)[C@@H]2C1 (some centres undefined),1.1% [at 11.6 µM],–
COC(=O)C1=COC(O[C@@H]2O[C@H](COC(=O)/C=C/c3ccc(O)cc3)[C@@H](O)[C@H](O)[C@H]2O)C2C(CO)=CCC12 (some centres undefined),-0.0766% [at 25.7 µM],–
NC(Cc1c[nH]c2ccc(O)cc12)C(=O)O (centres undefined),–,inactive
COc1cccc2c1c(O)c(C(=O)N(C)c1ccc(C(F)(F)F)cc1)c(=O)n2C,1.6%,–
CCC1OC(=O)C(C)CC(C)C(=O)/C(C)=C/C(C)C(=O)/C=C/C1(C)O (centres undefined),4.56%,–
CC1(C)OC(=O)C=C[C@@]2(C)C1CC(=O)[C@]1(C)C2CC[C@@]2(C)[C@H](c3ccoc3)OC(=O)[C@H]3O[C@]321 (some centres undefined),1.93% [at 25.7 µM],–
CC[C@H](NC(=O)c1c(O)c(-c2ccccc2)nc2ccccc12)c1ccccc1,–,inactive
C[C@@H]1O[C@@H](O[C@@H]2[C@@H](O)[C@H](O[C@@H]3[C@@H](O)[C@@H](O)[C@H](O[C@H]4[C@H](OC(=O)[C@]56CCC(C)(C)C[C@H]5C5=CCC7[C@@]8(C)C[C@H](O)[C@H](O[C@@H]9O[C@H](C(=O)O)[C@@H](O)[C@H](O)[C@H]9O)[C@@](C)(CO)C8[C@H](O)C[C@@]7(C)[C@]5(C)C[C@H]6O)O[C@@H](CO)[C@@H]4O)O[C@H]3C)OC[C@H]2O)[C@H](O)[C@H](O)[C@H]1O (some centres undefined),2.08% [at 11.6 µM],–
Cc1ccc(-c2c(-c3nn(C)c4ncnc(N5CC[C@H](N6CCCCC6)C5)c34)cnn2C)cc1,–,inactive
CC1(C)CC[C@]2(C(=O)O)CC[C@]3(C)C(=CCC4[C@@]5(C)C[C@@H](O)[C@H](O)[C@@](C)(CO)C5[C@H](O)C[C@]43C)[C@@H]2C1 (some centres undefined),1.17% [at 25.7 µM],–
COc1cccc(OC)c1-c1nc(C(=O)N[C@@H](CC(C)C)C(=O)O)cn1-c1ccnc2cc(Cl)ccc12,3.23%,–
CC12CC(c3ccoc3)OC(=O)C1CCC1(C)C2CCC(O)C1(C)O (centres undefined),3.8%,–
C[C@@H]1CC[C@]2(C(=O)O[C@@H]3O[C@H](CO[C@@H]4O[C@H](CO)[C@@H](O)[C@H](O)[C@H]4O)[C@@H](O)[C@H](O)[C@H]3O)CC[C@]3(C)C(=CCC4[C@@]5(C)CC[C@H](O)[C@](C)(C(=O)O)C5CC[C@]43C)[C@@H]2[C@]1(C)O (some centres undefined),-0.663% [at 11.6 µM],–
COc1cc(/C=C/C(=O)O[C@H]2[C@H](O)[C@@H](CO)O[C@@]2(CO)O[C@H]2O[C@H](CO)[C@@H](O)[C@H](O)[C@H]2O)cc(OC)c1O,–,inactive [at 25.7 µM]
CC12CC34CC(O)C5C(CO)(CO)CC(=O)CC5(C)C3CC1C2C4 (centres undefined),1.39%,–
